A549 tox = counter-screen for Nrf2 inhibitors: cytotoxicity in A549 cells | A549 ARE-Fluc cells, CellTiter-Fluor viability, 18-24 h | Potency, µM (highest dose often 46 µM), usual class: inhibitors | hit rate 0.16% among 390,000 | AID 504648
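A549 ARE-Fluc cells in 5% FBS OPTI-MEM, 5000 cells/well, rested 2 h then exposed to compounds in concentration-response for 18-24 h at 37 °C. Viability by CellTiter-Fluor fluorescence (Ex 405/Em 525) after 30 min; luciferase luminescence (BugLite, 15 min, RT) read afterwards.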
rTrxR1 inhibitor = blocks rat thioredoxin reductase 1; O89049; recombinant rTrxR1, NADPH fluorescence consumption, selenite substrate; Potency, µM (top dose mostly 114 µM), actives largely listed as inhibitors; hit rate 1% among 390,000; AID 588453; note: nearly all actives have a fitted effect of over 65% in size
Target sequence (O89049 whole entry, looked up): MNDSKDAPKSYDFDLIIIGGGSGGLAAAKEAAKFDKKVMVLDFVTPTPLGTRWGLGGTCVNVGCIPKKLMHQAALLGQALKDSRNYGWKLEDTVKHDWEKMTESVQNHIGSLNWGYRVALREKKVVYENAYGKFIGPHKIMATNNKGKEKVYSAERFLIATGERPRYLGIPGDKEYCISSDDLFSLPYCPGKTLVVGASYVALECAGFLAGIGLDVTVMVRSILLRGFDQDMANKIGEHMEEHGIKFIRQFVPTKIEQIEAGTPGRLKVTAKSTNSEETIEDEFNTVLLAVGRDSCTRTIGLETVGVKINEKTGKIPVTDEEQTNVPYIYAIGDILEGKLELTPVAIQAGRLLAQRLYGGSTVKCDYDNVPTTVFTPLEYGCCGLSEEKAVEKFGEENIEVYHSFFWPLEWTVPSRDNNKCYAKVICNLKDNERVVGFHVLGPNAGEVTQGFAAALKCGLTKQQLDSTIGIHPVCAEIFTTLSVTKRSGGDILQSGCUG
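Rat TrxR1 (90 nM in the dispensed reagent) was pre-reduced with 400 uM NADPH for 5 min at room temperature, then incubated with compound for 15 min. After 400 uM selenite was added, NADPH fluorescence (Ex 340/Em 450 nm) was followed for 8 min.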
Nrf2 inh = blocks Nrf2 signaling. A549 ARE-Fluc reporter, luciferase luminescence, 18-24 h. Potency, µM (series often up to 46 µM), actives largely listed as inhibitors. hit rate 2.1% among 360,000. AID 504444; note: nearly all actives have a fitted effect of over 60% in size
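A549 ARE_Fluc cells (5000/well, 5% FBS OPTI-MEM) pre-incubated 2 h, then treated with compounds 18-24 h at 37C/5% CO2 in concentration-response. CellTiter-Fluor viability read first; BugLite luciferase luminescence after 15 min at room temperature gives Nrf2 activity.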
TrxR1 substrate = is turned over as a substrate by rat TrxR1; hit rate 0.01% among 390,000; Potency, µM (series often up to 114 µM); purified TrxR1 substrate turnover, NADPH consumption readout; O89049; note: nearly all actives have a fitted effect of over 50% in size
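Rat TrxR1, dispensed at 90 nM, was prereduced with 400 uM NADPH (final) for 5 min at ~22 deg C, then incubated with compound 15 min before 400 uM selenite. A first-read NADPH fluorescence drop versus no-compound background flagged substrates.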
Mito fusion act = inhibitors of mitochondrial division or activators of mitochondrial fusion; S. cerevisiae fusion-defective mutant growth rescue, CellTiterGlo 48 h; Potency, µM (titrated, usually from 46.1 µM), usual class: activators; hit rate 0.23% among 320,000; note: nearly all actives have a fitted effect of over 45% in size
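Temperature-sensitive fusion-defective S. cerevisiae (e.g. fzo1-1, mgm1-5) were grown with compound in YPEG medium (3% ethanol, 3% glycerol) for 48 hours at 37C. Growth rescue was measured as viability by CellTiterGlo luminescence after 10 minutes at ambient.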
mIDH1 inhibitor = inhibitors of human mutant IDH1 R132H | Potency, µM (doses to about 76.6 µM), most hits filed as inhibitors | IDH1-R132H enzyme, NADPH consumption, diaphorase/resazurin fluorescence | O75874 | hit rate 0.093% among 390,000; note: nearly all actives have a fitted effect of over 65% in size
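IDH1-R132H (0.5 ug/mL dispensed) in pH 7.5 Tris buffer was preincubated 30 min with compound, then given a substrate mix of 0.016 mM NADPH and 2 mM alpha-KG for 80 min at room temperature; remaining NADPH was read by diaphorase/resazurin fluorescence.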
Numbers stand for hits; - = inactive; ? = inconclusive; . = no result shown; [ ] = dose if it differs, or a comment. A selection: hits, their analogues and other compounds. The true share with any hit is near 3.1%. Calls come from the whole dose curve; as a rule, active = well fitted curve in the direction sought with a large enough effect; inconclusive = small, poorly fitted or top-dose-only effect, or another doubt; inactive = no such curve, though single readings can be large; an effect the other way counts as inactive or inconclusive.

SMILES	A549 tox	rTrxR1 inhibitor	Nrf2 inh	TrxR1 substrate	Mito fusion act	mIDH1 inhibitor
COc1ccccc1C1=Nn2c(nnc2-c2ccccc2C)SC1	-	.	-	.	.	.
COc1ccc(CNC(=O)CCc2cn(C)c3ccccc23)cc1	-	-	-	-	.	-
CC1=C(C(N)=O)C(c2cccs2)n2nc(-c3cccc(C)c3)nc2N1 (centres undefined)	-	-	-	-	-	-
C=C1C=CS(=O)(=O)N(C(CC(C)C)C(=O)OC)C1 (centres undefined)	-	11µM	-	-	.	.
O=[N+]([O-])c1cccc(S(=O)(=O)Nc2nc3ccccc3nc2Nc2cccc(S(=O)(=O)N3CCCCC3)c2)c1	?	-	?	-	-	?
O=C(NCC1CCCO1)c1cccc(NS(=O)(=O)c2ccccc2)c1 (centres undefined)	-	-	-	-	-	-
CC1CCN(C(=O)c2ccc3c(c2NCCO)C(=O)c2ccccc2C3=O)CC1	?	-	.	-	-	-
CCCN(CCC)CC(O)CN(c1ccccc1)S(=O)(=O)c1ccc(C)cc1 (centres undefined)	-	-	-	-	-	-
COc1ccc(-c2cn3nc(SCC(=O)Nc4ccccc4F)ccc3n2)cc1	-	-	.	-	.	-
CCOc1ccc2noc3c2c1C(=O)c1ccccc1-3	-	-	-	-	-	-
COc1cccc(Cn2cccc(NC(=O)Nc3ccccc3C)c2=O)c1	-	-	?	-	-	-
O=[N+]([O-])c1ccc(O)c2cccnc12	-	-	-	-	-	-
COCCCNC(=S)N1CCN(c2nc(-c3ccc(F)cc3)cs2)CC1	-	-	15µM	-	-	-
Cc1ccc(CNC(=O)Cn2ccc3ccccc3c2=O)o1	-	40µM	-	-	-	-
COc1ccc(NC(=O)c2c(NCc3sccc3C)sc3c2CCCCC3)c(OC)c1	-	18µM	.	-	.	-
COc1ccc(NC(=S)NC(NC(=O)c2cccc(Cl)c2)C(Cl)(Cl)Cl)c([N+](=O)[O-])c1 (centres undefined)	?	-	26µM	-	-	-
CCc1cccc(C)c1Nc1c(-c2cccc(O)c2)nc2cnccn12	-	-	-[9.27 µM]	-	.	-
CC1CC(C)CN(S(=O)(=O)c2ccc(Oc3ccc([N+](=O)[O-])cc3)cc2)C1 (centres undefined)	-	-	23.1µM	-	-	-
O=C(O)c1[nH]c2ccccc2c1NS(=O)(=O)c1ccc(F)cc1	-	-	-	-	35.5µM	-
Cc1ccccc1NC(=O)c1c(NC(=O)C(F)(F)F)sc2c1CCCCC2	?	-	2.3µM	-	.	-
CCOC(=O)c1sc(NC(=O)c2ccc(S(=O)(=O)N3CCOCC3)cc2)nc1-c1ccccc1	-	-	20.6µM	-	-	-
COc1ccccc1N1CCN(C(=O)C2CCN(S(=O)(=O)c3ccc4c(c3)CC(C)N4C(=O)C3CC3)CC2)CC1 (centres undefined)	-	-	26µM	-	-	-
O=[S+]([O-])(c1ccc2c(c1)OCCO2)N1CCN([S+](=O)([O-])c2cc(Cl)ccc2F)CC1	-	.	-	.	.	.
COc1ccc(Nc2cnn(-c3nc4ccccc4s3)c(=O)c2Cl)cc1	-	3.16µM	?	-	-	-
COc1cc(NC(=O)COC(=O)c2[nH]c(C)c(C(C)=O)c2C)cc(OC)c1	-	-	13µM	-	.	-
SMILES	A549 tox	rTrxR1 inhibitor	Nrf2 inh	TrxR1 substrate	Mito fusion act	mIDH1 inhibitor
O=S(=O)(NCCNCC=Cc1ccc(Br)cc1)c1cccc2cnccc12	.	-[0.0914 µM]	.	-	.	.
CCOC(=O)C1=C(c2ccccc2)N=c2s/c(=C\c3cccc(O)c3)c(=O)n2C1c1cccs1 (centres undefined)	?	-	25.9µM	-	-	-
CCc1cccc(NC(=O)CSc2ncc3c(n2)-c2ccccc2N(Cc2ccccc2C)S3(=O)=O)c1	-	-	?	-	.	-
Cc1ccc(NC(=O)c2c(NC(=O)C(F)(F)F)sc3c2CCCCC3)cc1	?	-	2.6µM	-	.	-
O=C(NC(=S)NCc1ccc(Cl)cc1)c1ccco1	-	-	16µM	-	.	-
CCN(CC)/[N+]([O-])=N/OCOC(=O)C(C)c1ccc(CC(C)C)cc1 (centres undefined)	.	-	.	-	.	.
CCOc1ccccc1N(C(=O)CNS(=O)(=O)c1ccccc1)C(CC)C(=O)NCc1ccco1 (centres undefined)	-	25µM	-	-	-	-
CNc1ccc(Br)cc(C(=O)/C=C/c2ccc(Cl)cc2Cl)c1=O	21µM	-	?	-	-	-
CCn1c(CNC(=O)c2ccc(OC)cc2)nnc1SCC(=O)Nc1ccc(OC)cc1	-	-	-	-	.	-
CCCCOC(=O)c1ccc(N)cc1	-	-	-	-	11µM	-
CCOC(=O)c1cnc2cc(-c3ccc(OCC)cc3)nn2c1-c1ccccc1	-	-	-	-	.	-
COc1ccccc1NC(=O)C(NC(=O)OC(C)(C)C)C(C)OCc1ccccc1 (centres undefined)	-	-	23µM	-	-	-
COc1ccc(/C(N)=N/OC(=O)Cc2ccc(OC)c(OC)c2)cc1	-	-	15µM	-	-	-
COc1cccc(CN(C)C(=O)c2cc(COc3c(F)cccc3F)on2)c1	-	-	-	-	-	-
Cc1cc2nccc(C)c2cc1C	.	-	.	-	.	.
CCC(=O)Nc1cc(ON=C(C)C)cc([N+](=O)[O-])c1	-	-	-	-	?	-
OC(Cc1ccnc2ccccc12)C(Cl)(Cl)Cl (centres undefined)	-	-[11.4 µM]	18µM	-[11.4 µM]	.	-
Cc1nn(-c2ccccc2)c2c1C1(C(=O)Nc3ccccc31)N1C(=N2)Sc2ccccc21 (centres undefined)	?	-	.	-	17.8µM	-
Cc1cc(C)cc(NS(=O)(=O)c2ccc3[nH]cc(C(=O)NC4CCCCC4)c(=O)c3c2)c1	-	-	23µM	-	.	-
CCCCNc1c(C(=O)OCC)c(C)nc2c1cnn2CC	-	?	-	-	23.1µM	-
CCCC(=O)Nc1nc2c(s1)CC(C(C)(C)C)CC2 (centres undefined)	-	-	?	-	.	-
Cc1ccc(NC(=O)CSCC(=O)Nc2cccc(S(=O)(=O)N3CCCCCC3)c2)cc1	-	-	13µM	-	-	-
COc1ccc(C(=O)NC(=S)NCc2ccccc2)cc1	-	22µM	?	-	-	-
COC(=O)c1c(C)oc2ccc(N(C(=O)c3ccncc3)S(=O)(=O)c3ccc(C)cc3)cc12	?	-	10µM	-	?	-
